Calls of active or inactive are those of the source. The calls were made as follows: active = hit-call score of the fitted dose curve at least 0.9, where 1 is the maximum; inconclusive = response in the unintended direction; inactive = score below 0.9.

The subject of this experiment is rat CYP3A1, gene 25642. Kind of experiment: NVS_ADME_rCYP3A1: NovaScreen (NVS) CYP450-related Enzyme Activity (ADME) Assay for rat CYP3A1 (AID 2283126). The method, then:
NVS_ADME_rCYP3A1 is a biochemical, single-readout assay that uses extracted gene-proteins in a cell-free assay. Measurements were taken 0.5 hour after chemical dosing in a 96-well plate.NVS_ADME_rCYP3A1 is one of one assay component(s) measured or calculated from the NVS_ADME_rCYP3A1 assay. It is designed to make measurements of enzyme activity, a form of enzyme reporter, as detected with fluorescence intensity signals by Fluorescence technology.Data from the assay component NVS_ADME_rCYP3A1 was analyzed into 1 assay endpoint. This assay endpoint, NVS_ADME_rCYP3A1, was analyzed in the positive analysis fitting direction relative to Acetonitrile as the negative control and baseline of activity. Using a type of enzyme reporter, loss-of-signal activity can be used to understand changes in the enzymatic activity as they relate to the gene Cyp3a23/3a1. Furthermore, this assay endpoint can be referred to as a primary readout, because this assay has produced multiple assay endpoints where this one serves a enzymatic activity function. To generalize the intended target to other relatable targets, this assay endpoint is annotated to the cyp intended target family, where the subfamily is xenobiotic metabolism.
Binding assays used specific radioligands (tritiated, iodinated) with non-radioactive competitive displacement ligands in agonist or antagonist protocols (as indicated) and various reference compounds and inhibitors to titrate specific binding to receptors and transporters. Most enzyme assays (CYPs, kinases, phosphatases, proteases, HDACs) used recombinant protein and specific substrates (fluorescence mostly, some colorimetric and radioactive) and inhibitors, followed by a biochemical separation of substrate and product. All assays for the biochemical HTS were initially run in duplicate at a single concentration (10 uM for CYP450 assays and 25 uM for all others). Assay-chemical combinations meeting a pre-defined threshold (e.g., 30% inhibition and other criteria defined below) were then run in singleton concentration-response format with maximum concentration of 20 uM for CYPs and 50 uM for all others. Each assay was run with positive and negative controls, and concurrent controls on every plate. The follow-up (secondary) screen tested active chemical-pairs in concentration series, as well as a few additional assays not tested in the primary screen, some selected negative inactives, and several cases re-run in the concentration series for confirmatory purposes.
A word on the AC50: it is the concentration giving half of the maximal activity seen. Turning to `CCOP(=S)(OCC)Oc1nc(Cl)n(C(C)C)n1`, the concentration at half-maximal activity (AC50) was 3.46 µM (active).

For `CCOP(=O)(OCC)Oc1nc(Cl)c(Cl)cc1Cl`, the AC50 is 7.93 µM (active).

For the compound `CCCCC(O)(Cn1cncn1)c1ccc(Cl)cc1Cl` (stereo not drawn), the half-maximal activity concentration (AC50) is 0.995 µM (active).

With `COCC(=O)N(c1c(C)cccc1C)C(C)C(=O)OC` (stereo not drawn), the AC50 is 4.46 µM (active).

Regarding `COP(=S)(OC)SCn1nnc2ccccc2c1=O`, the AC50 was 3.02 µM (active).

As to `CCCCOCN(C(=O)CCl)c1c(CC)cccc1CC`, the AC50 is 10 µM (active).

With `CC(C)NC(=O)N1CC(=O)N(c2cc(Cl)cc(Cl)c2)C1=O`, the AC50 is 2.27 µM (active).

Regarding `CCNP(=S)(OC)O/C(C)=C/C(=O)OC(C)C` (stereo not drawn), the AC50 is 1.93 µM (active).

`CCN(CC)C(=O)C(C)Oc1cccc2ccccc12` (stereo not drawn): the half-maximal activity concentration (AC50) is 4.43 µM (active).

With `CCCCC(C#N)(Cn1cncn1)c1ccc(Cl)cc1` (stereo not drawn), the half-maximal activity concentration (AC50) is 3.82 µM (active).

On to `CO/N=C(/C1=NOCCO1)c1ccccc1Oc1ncnc(Oc2ccccc2Cl)c1F`, for which the AC50 was 0.705 µM (active).

On to `COc1cc(OC)nc(NC(=O)NS(=O)(=O)c2ncccc2OCC(F)(F)F)n1`, for which the AC50 was 5.87 µM (active).

Regarding `C=CCOC(=O)C(C)(C)OC(=O)c1cc(-n2c(=O)cc(C(F)(F)F)n(C)c2=O)ccc1Cl`, the AC50 was 0.595 µM (active).

On to `COC(=O)c1c(C(F)F)nc(C(F)(F)F)c(C2=NCCS2)c1CC(C)C`, for which the AC50 was 2.32 µM (active).

Regarding `COP(=S)(OC)Oc1ccc([N+](=O)[O-])c(C)c1`, the half-maximal activity concentration (AC50) is 8.22 µM (active).

On to `Nc1cnn(-c2ccccc2)c(=O)c1Cl`, for which the half-maximal activity concentration (AC50) was 7.35 µM (active).

On to `CC(C)(C)C(=O)C(Oc1ccc(Cl)cc1)n1cncn1` (stereo not drawn), for which the AC50 was 8.49 µM (active).

Take `Cc1ccc(N=CN(C)C=Nc2ccc(C)cc2C)c(C)c1`: the half-maximal activity concentration (AC50) was 4.8 µM (active).

Consider `CC1(C)CCC(=Cc2ccc(Cl)cc2)C1(O)Cn1cncn1` (stereo not drawn), for which the AC50 was 0.0126 µM (active).

As to `COc1ccc(-c2ccccc2)cc1NNC(=O)OC(C)C`, the half-maximal activity concentration (AC50) was 2.96 µM (active).

For `COC(=O)NC(=S)Nc1ccccc1NC(=S)NC(=O)OC`, the AC50 was 7.66 µM (active).

Consider `Clc1nc(Cl)nc(Nc2ccccc2Cl)n1`, for which the outcome was inactive.

Regarding `CC(C)N1C(=O)N(c2ccccc2)CSC1=NC(C)(C)C`, the half-maximal activity concentration (AC50) was 5.84 µM (active).

These data come from PubChem BioAssay (EPA / NIEHS).
